The values that follow come from PubChem BioAssay AID1569 (National Center for Advancing Translational Sciences (NCATS), 2009).

This assay is described as follows: Confirmation Concentration-Response Assay for lipid storage modulators. Further: nearly all actives have a fitted effect of over 80% in size. As to conditions: Drosophila S3 cells, lipid droplet BODIPY/CellTracker ratio, 18-24 h. An excerpt: NIH Molecular Libraries Probe Production Centers Network [MLPCN] NIH Chemical Genomics Center [NCGC] MLPCN Grant: 1 R03 MH085686-01 Assay Submitter (PI): Beller, Mathias; Max-Planck-Institut fur Biophysikalische Chemie NCGC Assay Overview: Storing lipids as a reservoir for energy or the anabolism of elementary metabolites is a common feature of probably all cells and is conserved from bacteria to humans. The universal cellular lipid storage organelle is the so-called lipid storage droplet (LD). Although ubiquitous, LDs share a simple structure composed of a hydrophobic core that harbors the storage lipids, which is shielded by a droplet-specific phospholipid monolayer to which proteins are attached. […] Exo1 identified in the primary screen (AID 1519) and several analogs were measured in the lipid storage assay as 24-point concentration-response curves to confirm potency and SAR.
We dispensed 4 uL of cells at 1.25 x 10^6 cells/mL into LoBase Aurora COC 1,536-well plates (black walled, clear bottom) with a bottle-valve solenoid-based dispenser (Aurora) to obtain 5,000 cells/well. […] Fluorescence was detected by excitation of the fluorophores with a 488-nm laser on an Acumen Explorer (TTP Lab Tech). […] Cells were detected using channel 3 (575- 640 nm) with 5-um width and 100-um depth filters. The ratio of the total intensity in PMT channel 1 over total intensity of channel 3 was also calculated. […]

Records with an inconclusive call do not appear. Activity calls are given as the source filed them. The call rests on the fitted dose curve; in most records, active means well fitted inhibition curve with a large enough effect; inconclusive means small, poorly fitted or top-dose-only effect, or effect the other way, or another doubt; inactive means no such curve, though single readings can be large or run the other way.
Potency means the concentration at half of the fitted maximal effect.

`O=C(Nc1cccc(Cl)c1)OC1CN2CCC1CC2` (configuration not stated): the Potency is 8.88 µM (active). Under `COc1cc2c(cc1OC)[C@@H]1C(=O)c3ccc4c(c3O[C@@H]1CO2)C[C@H](C(C)C)O4` stands 0.0499 µM (active).
